Assay results from the supplement of paper PMC10981050.
Where “and” joins values, the source holds several entries; their conditions need not be identical. Equal values may be shown once. Where a name gives a salt, the structure may show the parent alone.

Key:
Assay in all cases: cell viability relative to vehicle control; higher = less cytotoxic
Conditions in all cases: 10 µM
K562 = tested on: K562
In short: (§1)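 CRISPR-edited mutant clones and isogenic wild-type clones from four leukaemia lines were screened against Selleck bioactive, kinase and epigenetic probe libraries, with identity-inconsistent compounds excluded. Each compound was acoustically dispensed at a single 10 µM dose into 384-well plates holding 2000 cells in 50 µL medium per well. After 48 h the supernatant was removed and CellTiter-Glo luminescence was read. Viability was expressed as percent of the on-plate vehicle control and analysed in Genedata Screener.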

MARIMO = tested on: MARIMO
In short: as §1

MOLM14 = tested on: MOLM14
In short: as §1

OCI-AML2 = tested on: OCI-AML2
In short: as §1

Structure (SMILES) | cell viability (K562; SRSF2 genotype: SRSF2 P95H/wt) | cell viability (K562; SRSF2 genotype: SRSF2 wt/wt) | cell viability (MARIMO; SRSF2 genotype: SRSF2 P95H/wt) | cell viability (MARIMO; SRSF2 genotype: SRSF2 wt/wt) | cell viability (MOLM14; SRSF2 genotype: SRSF2 P95H/wt) | cell viability (MOLM14; SRSF2 genotype: SRSF2 wt/wt) | cell viability (OCI-AML2; SRSF2 genotype: P95H/wt) | cell viability (OCI-AML2; SRSF2 genotype: wt/wt)
Cc1c(CN2CCC(Nc3ncnc4sc(CC(F)(F)F)cc34)CC2)ccc2[nH]c(C#N)cc12 | 3.04% and 4.05% | 17.5% | 42.9% | 41.7% | 4.02% | 3.33% | 0.4% | 9.25%
O=c1cc(-c2ccc(O)cc2)oc2c([C@@H]3OC[C@H](O)[C@H](O)[C@H]3O)c(O)c([C@@H]3O[C@H](CO)[C@@H](O)[C@H](O)[C@H]3O)c(O)c12 [Schaftoside] | 113% and 106% | 113% | 108% | 107% | 112% | 105% | 106% | 105%
Cc1c(C(=O)Nc2ccc(Oc3ccnc4[nH]cc(-c5ccccc5)c34)c(F)c2)c(=O)n(-c2ccc(F)cc2)n1C | 75.3% and 86.8% | 76.8% | 84.7% | 88.2% | 8.77% | 13.1% | 24.8% | 35.5%
CC(C)=CCC[C@](C)(O)[C@H]1CC[C@]2(C)[C@@H]1[C@H](O)C[C@@H]1[C@@]3(C)CC[C@H](O)C(C)(C)[C@@H]3[C@@H](O)C[C@]12C [(20S)-Protopanaxatriol] | 90.2% and 89.5% | 101% | 96.1% | 105% | 106% | 106% | 107% | 101%
C/C(=C\C(=O)OCCCCCCCCC(=O)O)C[C@@H]1OC[C@H](C[C@@H]2O[C@H]2[C@@H](C)[C@H](C)O)[C@@H](O)[C@H]1O [Mupirocin] | 98.8% and 99.8% | 101% | 103% | 103% | 97.7% | 103% | 100% | 92%
Cc1cccc(CN2CCN(C(c3ccccc3)c3ccc(Cl)cc3)CC2)c1 (stereo not drawn) [Meclizine dihydrochloride] | 87.7% and 94.2% | 91.5% | 92.2% | 105% | 86.2% | 91.2% | 86.4% | 83.2%
CCCCCCCCCCCCCCCC(=O)O [Palmitic acid] | 99.6% and 104% | 98.5% | 96.4% | 114% | 100% | 103% | 95.6% | 114%
NC(=O)c1nc(F)cnc1O [Favipiravir (T-705)] | 98.6% and 95.8% | 95.8% | 91.7% | 92.5% | 89.8% | 94.8% | 100% | 93.2%
CCCCCCCCOC(=O)c1cc(O)c(O)c(O)c1 [Octyl gallate] | 47.3% and 44.6% | 58.7% | 32.3% | 51% | 48.4% | 28.9% | 52.9% | 56.1%
NC(=O)Nc1cc(-c2cccc(F)c2)sc1C(=O)N[C@H]1CCCNC1 | 3.91% and 4.76% | 6.23% | 13.3% | 13.4% | 1.02% | 0.84% | 2.47% | 8.51%
O=CN1CC/C(=C/c2ccc3c(c2)OCO3)C1=O | 99.4% and 95.3% | 94.6% | 95.2% | 104% | 75.9% | 90.1% | 67.1% | 74.7%
NS(=O)(=O)c1ccccc1 [Benzenesulfonamide] | 100% and 106% | 109% | 97.9% | 109% | 96.5% | 106% | 107% | 91.7%
Cc1nc(-c2cccnc2)sc1C(=O)Nc1ccccc1-c1cn2c(CN3CCOCC3)csc2n1 | 97.4% and 94.2% | 88.3% | 107% | 116% | 102% | 103% | 95.3% | 102%
CN1CC(O)c2cc(N=NC(N)=O)c(O)cc21 (stereo not drawn) [Carbazochrome] | 98.5% and 95.6% | 89.4% | 99.4% | 94.8% | 95.7% | 101% | 98.8% | 95.4%
O=[N+]([O-])c1cn2c(n1)OC[C@@H](OCc1ccc(OC(F)(F)F)cc1)C2 | 94.3% and 98.1% | 91.8% | 92.7% | 101% | 97.8% | 97.5% | 98.9% | 99.5%
Cc1ccnc2c1NC(=O)c1cccnc1N2C1CC1 [Nevirapine (Viramune)] | 101% and 89.6% | 95.5% | 93.3% | 99.3% | 89.9% | 0.15% | 91.6% | 104%
O=C(O)Cc1ccc(O)cc1 [4-Hydroxyphenylacetic acid] | 100% and 101% | 101% | 96.8% | 104% | 95.7% | 101% | 95.5% | 108%
COC(=O)c1ccc(O)c(O)c1 [Methyl protocatechuate] | 105% | 105% | 90.5% | 101% | 101% | 109% | 117% | 97.9%
COc1ccc(Oc2cc(NCCC(F)(F)F)c3ncc(-c4ccc(C(=O)NC5CC5)c(C)c4)n3n2)c(F)c1F | 103% and 102% | 108% | 67.6% | 77.1% | 58.9% | 42.6% | 71.4% | 72.9%
C[C@]1(COc2ccc(N3CCC(Oc4ccc(OC(F)(F)F)cc4)CC3)cc2)Cn2cc([N+](=O)[O-])nc2O1 [Delamanid] | 97.1% and 93.5% | 93.5% | 94.6% | 100% | 94.9% | 101% | 83.8% | 88.6%
Nc1ccc(O)cc1 [4-Aminophenol] | 63.2% and 50.9% | 83.5% | 45.6% | 50% | 12.1% | 23.2% | 3.01% | 12%
